The values that follow come from PubChem BioAssay AID1852 (Sanford-Burnham Center for Chemical Genomics, 2009).

Among all 2,500 compounds or so, about 1,100 (44%) were called active. The set was probably picked from earlier hits. The list shows a part of the results. A number with no mark means an inactive call.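 The calls were made as follows: active = inhibition above 50% at 4 µM in the single-point screen; inactive = inhibition of 50% or less.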

This experiment can be described thus: blockers of TNF-a NF-kB luciferase induction – cell-based, HEK293T NF-kB-Luc, luminescence, selectivity assay for NOD1/NOD2 signaling inhibitor project, primary screen (AID 1852). The following applies: TNF-a induced, 14 h, at 4 µM, hits give high values.
In general, inhibition refers to the drop in the measured response relative to a control, in per cent. Turning to `COc1cc(OC)nc(-n2ncc(Br)c(Br)c2=O)n1`, the inhibition is 105% (active).

On to `COc1cc(CNc2ccc3[nH]c(=O)[nH]c3c2)ccc1OCc1c(F)cccc1Cl`, for which the inhibition is 49.2%.

`CCC(C)Cn1c(O)cc2nn(-c3nc4ccccc4s3)c(=O)c-2c1C` (centres undefined): the inhibition is 77.4% (active).

On to `CN(C)c1ccnc2sc(C(N)=O)c(N)c12`, for which the inhibition is 83.5% (active).

Consider `O=c1c2c(nc3c(-c4ccc(Cl)cc4)c[nH]n13)CCC2`, for which the inhibition is 102% (active).

As for `Cn1c(/C=C/c2ccc(Cl)cc2Cl)c([N+](=O)[O-])c(=O)n(C)c1=O`, the inhibition was 71.4% (active).

Regarding `Cc1ccc(/C=N/Nc2ccc(C(=O)O)cc2)s1`, the inhibition is 44.7%.

For `Cc1c(O)ccc(/C=N/Nc2nc(-c3cccnc3)nc3ccccc23)c1O`, the inhibition is -60%.

Regarding `CCN1/C(=C/c2ccc3cc(C)cc(C)c3[n+]2CC)Sc2cc(C)ccc21`, the inhibition is 79.4% (active).

As to `COc1ccc(-c2nn(-c3ccccc3)cc2/C=N/NC(=O)c2ccc(Br)o2)cc1`, the inhibition was 94.1% (active).

In the case of `COc1ccc(NC(C)=O)cc1S(=O)(=O)Nc1ccc(OCc2ccccc2)cc1`, the inhibition was 33.1%.

`Cc1ccc(-c2nc(NC(=O)c3nn(C)cc3[N+](=O)[O-])sc2C)cc1`: the inhibition was 39.6%.

Turning to `O=C(Nc1nc(-c2ccccn2)cs1)Nc1ccc(F)cc1F`, the inhibition is 82.1% (active).

On to `c1csc(CCNc2ncnc3sc4c(c23)CCC4)c1`, for which the inhibition is 62.9% (active).

Consider `Nc1[nH]n2c(=O)cc(-c3ccccc3)nc2c1N=Nc1ccccc1`, for which the inhibition is 64.7% (active).

As for `Cc1cc(C(=O)CN2C(=O)c3ccccc3S2(=O)=O)c(C)n1CC1CCCO1` (centres undefined), the inhibition was 96.8% (active).

On to `S=C(NCCc1ccccc1)Nc1cccc2cnccc12`, for which the inhibition is 69.1% (active).

`O=C(N/C(=C/c1ccc([N+](=O)[O-])cc1)C(=O)N1CCOCC1)c1ccco1`: the inhibition was 14%.

Turning to `Cc1ccccc1N(Cc1cc(=O)[nH]c2ccccc12)C(=O)CCl`, the inhibition was 105% (active).

In the case of `Cc1nc(C)c(-c2ccc(SCC(=O)Nc3cccc(Cl)c3)nn2)s1`, the inhibition was 35%.

`C/C(=N\NC(=O)Cc1ccc(Cl)cc1)c1ccccn1`: the inhibition is 101% (active).

Regarding `O=C(NCc1cccnc1)/C(=C\c1ccc(-c2ccc(Cl)c(Cl)c2)o1)S(=O)(=O)c1ccccc1`, the inhibition was 109% (active).

As for `O=C(c1ccc(S(=O)(=O)Cc2ccccc2Cl)c([N+](=O)[O-])c1)N1CCN(c2ccccn2)CC1`, the inhibition is 58.6% (active).

Consider `COc1cc(/C=C2/C(=O)NN(c3cccc(Cl)c3)C2=O)cc(Br)c1O`, for which the inhibition was 0.8%.

With `O=C(Nc1ccc(Oc2ccccc2)cc1)C1CCN(c2c3c(nc4ncnn24)CCC3)CC1`, the inhibition was 62% (active).

In the case of `CS(=O)(=O)c1ccc(C(=O)OCc2nnc(-c3ccccc3)o2)cc1[N+](=O)[O-]`, the inhibition was 38.9%.

On to `CCCCCCc1cc2cc(S(=O)(=O)c3ccc(F)c(Cl)c3)c(=O)oc2cc1O`, for which the inhibition was 38.7%.

As for `CCOC(=O)/C=C/C(=O)Nc1cccc([N+](=O)[O-])c1`, the inhibition was 72.3% (active).

For `CCc1nc2ccccc2c(C(=O)OCC(=O)Nc2cccc(S(=O)(=O)N3CCOCC3)c2)c1C`, the inhibition was -0.6%.

As to `O=C(Nc1ccccc1C(=O)O)c1cc(S(=O)(=O)N2CCCCC2)c(Cl)cc1Cl`, the inhibition is 61% (active).

For `O=S(=O)(NCC1CCCO1)c1ccc(-c2ccc(S(=O)(=O)NCC3CCCO3)cc2)cc1` (centres undefined), the inhibition was 34.8%.

Consider `COc1ccc(-c2cn[nH]c2-c2ccc(OC)cc2O)cc1`, for which the inhibition was 69.2% (active).

For the compound `O=C(Nc1nc2c(Cl)cccc2s1)c1ccc([N+](=O)[O-])o1`, the inhibition is 6.3%.

`CCCc1nnc(NC(=O)c2nc(S(=O)(=O)Cc3ccc(C)cc3)ncc2Cl)s1`: the inhibition was 94.4% (active).

Consider `O=C(OCn1ncc(Cl)c(Cl)c1=O)c1ccc(F)cc1`, for which the inhibition is 83.1% (active).

As for `O=[N+]([O-])c1ccc(NC(=S)NCc2ccc(F)cc2)cc1`, the inhibition was 22.1%.

Take `O=C1NC(=O)/C(=C\c2ccccc2Oc2ccc(F)c(F)c2)S1`: the inhibition is 55.7% (active).

For the compound `CCn1c(=O)c2c(cnn2C)c2ccccc21`, the inhibition was 81.7% (active).

`COc1ccc(-c2n(CC(=O)OC3CC(C)CCC3C(C)C)c3ccccc3[n+]2C)cc1` (centres undefined): the inhibition is 74.8% (active).

Take `COc1ccc(CCNc2cc(N3CCN(C(=O)c4ccccc4F)CC3)ccc2[N+](=O)[O-])cc1OC`: the inhibition is 85.7% (active).

With `O=[N+]([O-])c1ccc(O)c(/C=N/Nc2ccc(Cl)nn2)c1`, the inhibition is 70.3% (active).

As to `Cc1nc2c(-c3ccc(Cl)cc3)cnn2c(N)c1-c1ccc(F)cc1`, the inhibition was -246%.

For the compound `O=C(CN(Cc1ccccc1)S(=O)(=O)c1ccc2c(c1)OCCO2)Nc1ccc2c(c1)OCCO2`, the inhibition was 8.4%.

Take `O=C(Nc1nnc(-c2ccc3c(c2)OCCO3)o1)c1ccc(Cc2ccccc2)cc1`: the inhibition was 105% (active).

Regarding `O=c1[nH]c(-c2ccccn2)nc2sc(-c3ccccc3)cc12`, the inhibition was 97.3% (active).

Turning to `COc1ccc(OC)c(Nc2c3c(nc4ccccc24)CCC3)c1`, the inhibition is 49.6%.

Regarding `O=C(Nc1nnc(-c2ccc3c(c2)CCCC3)o1)c1ccccc1`, the inhibition was 106% (active).

With `CC1=NOC(=O)/C1=C\c1ccc(-c2cc(Cl)ccc2Cl)o1`, the inhibition is -2.6%.

For the compound `COc1cc(C2CC(c3cccs3)=NN2C(=O)CCl)ccc1OC(F)F` (centres undefined), the inhibition is 40.7%.

For the compound `COc1ccc(-n2cc(-c3ccccc3)c3c(N4CCOCC4)ncnc32)cc1`, the inhibition was 12.7%.

Consider `CN(C)c1ccc(-c2noc(C3CCN(S(=O)(=O)c4cccc(Cl)c4)CC3)n2)cc1`, for which the inhibition was 31%.

For the compound `Cc1cc(-c2n[nH]c(=S)n2/N=C/C(Cl)=C/c2ccccc2)n[nH]1`, the inhibition is -31.5%.

As to `COc1cccc(NS(=O)(=O)c2ccc(Br)s2)c1`, the inhibition is -23.8%.

Take `Cc1ccc(S(=O)(=O)c2cc3cc(Br)ccc3oc2=O)cc1`: the inhibition is 58.4% (active).

In the case of `Cc1cc(NC(=O)c2ccc(C)s2)n(-c2nc3ccccc3[nH]2)n1`, the inhibition was 31.1%.

As to `Cc1c(O)ccc2c(-c3ccccc3)cc(=O)oc12`, the inhibition is 30.3%.

With `Cc1ccc(CNc2ncnc(N)c2[N+](=O)[O-])cc1`, the inhibition is 36.2%.

As to `CC(=C/c1ccccc1)/C=N/n1c(-c2ccncc2)n[nH]c1=S`, the inhibition was 94.4% (active).

With `CC(=O)N1CC(C)Sc2ccc(S(=O)(=O)NCc3ccc(Cl)cc3)cc21` (centres undefined), the inhibition was 11.8%.
